# p97 inhibitor – blocks human p97 ATPase activity; P55072; recombinant p97 ATPase, Kinase-Glo ATP luminescence, 3 h; inhibition, % at 8 µM; 220,000 tested, 0.42% active; AID 1481; in the data active means inhibition above about 15%;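 further: 0% = DMSO vehicle and 100% = wells lacking enzyme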
# HDAC3 inh – blocks human histone deacetylase 3 | O15379 | recombinant HDAC3, fluorogenic peptide/trypsin coupled, fluorescence | inhibition, % at 8.3 µM | 320,000 tested, 0.15% active; in the data active means inhibition above about 26%, passing the limit was not always enough
# PfM18AAP inh-1 – PfM18AAP enzyme inhibition; recombinant PfM18AAP, H-Glu-NHMec fluorogenic cleavage; inhibition, % at 7.35 µM; 290,000 tested, 1.2% active;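 active means inhibition above the campaign mean inhibition over all tested compounds plus 3 SD, cut at about 28% in these data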;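 further: 0% = plate median of test compound wells and 100% = 2 mM ZnCl2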
# PHOSPHO1 inh – PHOSPHO1 (human) inhibition; Q8TCT1; recombinant PHOSPHO1, absorbance phosphatase assay; inhibition, % at 13.3 µM; 290,000 tested, 1.1% active; AID 1565; in the data active means inhibition above about 60%
# Target sequence (Q8TCT1 whole entry, looked up): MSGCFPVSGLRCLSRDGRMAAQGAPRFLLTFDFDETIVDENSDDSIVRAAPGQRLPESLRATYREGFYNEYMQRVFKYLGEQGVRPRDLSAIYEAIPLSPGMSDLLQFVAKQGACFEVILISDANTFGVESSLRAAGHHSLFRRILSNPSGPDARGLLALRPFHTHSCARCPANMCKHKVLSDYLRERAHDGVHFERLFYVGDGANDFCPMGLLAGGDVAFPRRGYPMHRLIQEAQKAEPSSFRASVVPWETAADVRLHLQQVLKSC
# SUMO HTRF inh – SUMOylation inhibition | P63279 | inhibition, % at 35 µM | 290,000 tested, 0.36% active | HTRF SUMOylation assay, SAE1/SAE2 + UBC9, in vitro; in the data active means inhibition above about 50%, passing the limit was not always enough
# Target sequence (P63279 whole entry, looked up): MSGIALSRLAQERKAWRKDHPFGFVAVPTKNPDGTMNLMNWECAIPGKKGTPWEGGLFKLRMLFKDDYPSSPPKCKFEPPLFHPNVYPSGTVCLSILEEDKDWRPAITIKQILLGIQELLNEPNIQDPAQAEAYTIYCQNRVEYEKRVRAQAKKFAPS
# G6PDH counter – inhibits Leuconostoc G6PDH, flagging false hits in G6PDH-based assays; inhibition, % at 5 µM; Purified L. mesenteroides G6PDH, diaphorase/resazurin coupled fluorescence, 45 min; AID 1020; 200,000 tested, 0.12% active; in the data active means inhibition above about 50%
# PfM18AAP inh-2 – PfM18AAP inhibition, confirmation; shares compounds with PfM18AAP inh-1; recombinant PfM18AAP, H-Glu-NHMec fluorogenic cleavage; inhibition, % at 7.35 µM; 2,400 tested, 28% active; AID 2170;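 active means mean inhibition over replicate wells above the hit cutoff set for the earlier primary screen, cut at about 29% in these data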;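 further: 0% = median of test compound wells and 100% = 2 mM ZnCl2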
# CTSL1 confirm – Cathepsin L (human) inhibition, confirmation; shares compounds with PfM18AAP inh-1; purified cathepsin L1, Z-Leu-Arg-MCA fluorescence; inhibition, % at 5.96 µM; 2,400 tested, under 10 active;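 active means average inhibition across replicates above the hit cutoff set in the earlier primary screen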;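 further: 0% = median of test compound wells and 100% = Z-Phe-Ala-diazomethylketone 1 µM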
# Active calls of the source: *; ? = inconclusive; · = no result shown. Hits are enriched below; roughly 2.5% of the tested compounds scored in any of these assays.
SMILES,p97 inhibitor,HDAC3 inh,PfM18AAP inh-1,PHOSPHO1 inh,SUMO HTRF inh,G6PDH counter,PfM18AAP inh-2,CTSL1 confirm
O=C(O)C(Cc1ccc(Cl)cc1)NS(=O)(=O)c1ccc(Cl)cc1 (centres undefined),·,-2,2,27,-6,·,·,·
CCOc1cc(/C=C2\C(=O)ON=C2C)ccc1OCc1ccccc1,3,2,9,21,5,-8,·,·
COc1cc(C2Nc3ccccc3C(=O)N2c2ccccc2OC)ccc1O (centres undefined),5,-9,-6,-25,17,10,·,·
CC(C)c1nnc(NC(=O)c2ccc3c(c2)OCO3)s1,2,1,4,23,11,33,·,·
Oc1c(Br)cc(/C=N/Nc2ccc(Cl)nn2)cc1Br,·,9,34*,·,27,·,-18,0
CC(C)n1c(=O)[nH][nH]c1=S,6,?,57*,57,9,·,36*,1
O=C(CSc1ncn[nH]1)c1ccccc1,4,23,42*,95*,20,8,53*,-4
COc1cc(/C=N/Nc2ccc(Cl)nn2)cc(OC)c1O,·,2,39*,33,4,·,28,3
CN(C)/N=C/c1ccc([N+](=O)[O-])cc1[N+](=O)[O-],0,4,34*,2,14,8,-20,2
Cc1ccc(Cl)cc1NC(=S)Nn1cnnc1,·,-4,77*,10,6,·,63*,0
C=CCN(C(=O)CCC(=O)Nc1cc(C)on1)C(C(=O)NC1CCCC1)c1ccc(OC)cc1OC (centres undefined),·,-2,-2,-7,-17,·,·,·
CCN(CC)c1ccc(N=Cc2cc(Br)ccc2O)cc1,2,-8,37*,-5,-26,12,-18,-5
O=C(COC(=O)c1cc(=O)c2ccccc2o1)Nc1ccccc1F,·,-5,·,·,·,·,·,·
CN(C)S(=O)(=O)c1cccc(NC(=O)c2sccc2-c2ccccc2)c1,·,-3,-2,15,-2,·,·,·
CC1CCCC2(C1)NC(=S)N(c1ccccc1)N2 (centres undefined),7,-1,6,57,-4,6,·,·
CCOC(=O)/C(=C/C=C1\Sc2ccccc2N1CC)C(C)=O,-1,23,43*,-1,20,-13,-37,0
CCOC(=O)CC1Sc2ccccc2NC1=S (centres undefined),-4,4,37*,-84,-2,·,-16,7
Nc1nonc1-n1nnc(C(=O)N/N=C/c2cccc(Cl)c2)c1-c1cccs1,·,3,3,-14,-8,·,·,·
OCCN(Cc1ccccc1)c1ncnc2sccc12,·,5,0,36,14,·,·,·
COc1ccc(C2C(C(C)=O)=C(O)C(=O)N2c2nc3ccccc3s2)cc1OC (centres undefined),2,7,34*,-29,7,5,-26,2
Cc1nc(N2CCN(C(=O)c3ccco3)CC2)[nH]c(=O)c1C,·,0,-10,30,2,·,·,·
CCN1CCN(C(c2cccs2)C(C)NC(=O)C(=O)N2CCCCC2)CC1 (centres undefined),·,-7,6,33,9,·,·,·
O=c1cc(-c2ccc(O)cc2)oc2c(C3O[C@H](CO)[C@@H](O)[C@H](O)[C@H]3O)c(O)cc(O)c12 (some centres undefined),·,4,·,·,·,·,·,·
CCOc1ccccc1C(=O)N/N=C/c1coc2ccc(Cl)cc2c1=O,·,32*,33*,47,10,·,-22,2
COc1ccc(-n2nc(C(=O)NCC(=O)NCCc3ccc(OC)c(OC)c3)c3ccccc3c2=O)cc1Cl,·,5,-3,36,-8,·,·,·
SMILES,p97 inhibitor,HDAC3 inh,PfM18AAP inh-1,PHOSPHO1 inh,SUMO HTRF inh,G6PDH counter,PfM18AAP inh-2,CTSL1 confirm
CC(=O)c1ccc(NC(=O)NNS(=O)(=O)c2ccc([N+](=O)[O-])cc2)cc1,·,·,-3,24,10,·,·,·
O=C(O)c1ccc(NNC(=S)Nc2cc(C(F)(F)F)ccc2Cl)cc1,·,5,35*,0,1,·,-30,-4
COc1ccccc1NS(=O)(=O)c1cc(NC(=O)C2CC2)ccc1N1CCOCC1,-3,4,42*,17,-2,3,-27,1
O=C(/C=C/c1ccco1)N(Cc1cccc(F)c1)C1CCS(=O)(=O)C1 (centres undefined),·,3,-4,15,-4,·,·,·
Oc1ccc(-c2nc(-c3ccc(O)c(O)c3)cs2)cc1,13,9,59*,14,-2,25,71*,-13
CCOc1ccc(/C=N/Nc2ccc(Cl)nn2)c(O)c1,·,-3,36*,10,10,·,-30,-1
CC(C)c1nc2cc(C(=O)N3CCNC(=O)C3c3cccc(F)c3)ccc2o1 (centres undefined),·,-7,-11,24,13,·,·,·
CCOC(=O)N1CCN(CC(=O)Nc2c(C(=O)OC)[nH]c3ccccc23)CC1,2,5,3,22,15,0,·,·
Cc1sc2ccccc2[n+]1CC(=O)O,-3,-2,13,22,-32,·,·,·
CCOc1ccc(C(=S)N2CCN(C)CC2)cc1,3,2,48*,8,-3,6,4,0
Cc1cc(C)c2nc(-c3ccccn3)cc(C(=O)NCc3cc(C)n(C)n3)c2c1,0,-31,1,34,24,12,·,·
O=C(COc1cccnc1[N+](=O)[O-])Nc1ccc(Cl)c(S(=O)(=O)N2CCOCC2)c1,2,-1,-3,10,-7,·,·,·
COc1cccc(C(c2sc3ncnn3c2O)N2CCc3ccccc3C2)c1 (centres undefined),-2,8,26,-17,13,4,·,·
Cc1[nH]nc2c1C(c1cccs1)C(C#N)=C(N)O2 (centres undefined),11,3,35*,16,11,9,21,-4
Cc1cccc(C2Nc3cccc4cccc(c34)N2)c1,·,4,33*,-5,-2,·,-5,1
COc1ccc(CCNC(=O)C(=O)NCC2OCCN2S(=O)(=O)c2cccs2)cc1 (centres undefined),·,-18,-1,29,5,·,·,·
CCN(Cc1ccncc1)C(=O)c1ccc(C)c(S(=O)(=O)N2CCCCC2)c1,·,-4,·,·,·,·,·,·
CCOc1ccc(-c2c(C(=O)N/N=C/C3CC=CCC3)nnn2-c2nonc2N)cc1 (centres undefined),·,8,-1,21,5,·,·,·
O=C(COc1cccc2cccnc12)NNC(=S)Nc1ccccc1,10,-2,35*,-23,-37,18,77*,0
Oc1ccc(/C=N/Nc2nn3cnnc3c3ccccc23)cc1,-15,6,33*,18,12,·,-58,2
Cc1cc(SCC(=O)N/N=C/c2ccc(O)c(O)c2)c(C)cc1Br,11,-1,54*,-3,-21,12,36*,-3
CCCOc1ccc(/C=C2/C(=O)ON=C2C)cc1OCC,·,-2,40*,42,9,·,42*,2
Cc1cc2oc(=O)cc(-c3cc4ccccc4o3)c2cc1O,·,1,58*,13,·,·,-21,-4
COc1ccc2c(c1)O/C(=C\c1ccco1)C2=O,9,-1,4,23,15,·,·,·

# High-throughput results as filed in PubChem.
